Screening data (PubChem)
In the library only some 28% were active in any assay of this set; here they are far more common.
CYP2C9 activ: CYP2C9 (human) activation. P11712. AID 1024. 1.4% of 96,000 active. recombinant CYP2C9, luciferin-H conversion, luminescence; active compounds read high; factor 1 = untreated enzyme, 0 = blocked. activation factor at 5 µM;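 active means activation factor of 2 or more for CYP2C9 at a 5 µM dose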
CD11b adhes enh: enhancers of human CD11b/CD18 binding to fibrinogen; K562 CD11b/CD18 adhesion to fibrinogen, ATPlite luminescence; activation, % at 10 µM; 0.07% of 93,000 active;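 active means 10 µM primary screen giving 50% or more activity, confirmed by 40% or more on retest at that dose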
CYP2C19 act: cytochrome P450 2C19 (human) activation; recombinant CYP2C19, luciferin-H EGE luminescence; active compounds read high; 0 = fully inhibited enzyme, 1 = untreated enzyme; activation factor at 5 µM; 96,000 tested, under 10 active; AID 1025;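 active means activation factor of at least 2 at 5 µM in the primary screen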
Target sequence (P33261 whole entry, looked up): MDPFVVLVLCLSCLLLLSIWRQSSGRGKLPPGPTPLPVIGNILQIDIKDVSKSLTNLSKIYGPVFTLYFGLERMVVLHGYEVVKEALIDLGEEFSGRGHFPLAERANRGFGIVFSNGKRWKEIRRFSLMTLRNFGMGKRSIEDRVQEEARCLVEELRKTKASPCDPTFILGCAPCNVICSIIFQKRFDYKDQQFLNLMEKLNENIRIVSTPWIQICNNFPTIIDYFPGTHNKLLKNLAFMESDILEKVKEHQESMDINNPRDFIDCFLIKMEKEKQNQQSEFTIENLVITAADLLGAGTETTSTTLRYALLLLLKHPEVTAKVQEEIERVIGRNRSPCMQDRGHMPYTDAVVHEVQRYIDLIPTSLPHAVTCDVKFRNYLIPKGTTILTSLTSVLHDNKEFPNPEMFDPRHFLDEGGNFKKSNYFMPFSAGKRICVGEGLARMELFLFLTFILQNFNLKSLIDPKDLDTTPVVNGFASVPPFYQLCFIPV
CYP2C9 inh: human CYP2C9 inhibition; AID 777; CYP2C9 Supersomes, luciferin-H conversion, luminescence; P11712; 20% of 96,000 active; inhibition, % at 5 µM;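 active means blocking of liver enzyme CYP2C9 beyond about 50% at 5 µM, limit read from the data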
CYP2C19 inh: human CYP2C19 inhibition; P33261; CYP2C19 Supersomes, luciferin-H EGE luminescence, 30 min; inhibition, % at 5 µM; 21% of 96,000 active; AID 778;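 active means CYP2C19 inhibition above a set limit at 5 µM in the primary screen, cut at about 50% in these data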
Mac1 fbg inh: blocks human CD11b/CD18 adhesion to fibrinogen. P05107+P11215. K562 CD11b/CD18 adhesion to fibrinogen, ATPlite luminescence; Mn2+ added to activate the integrin. inhibition, % at 10 µM. 0.54% of 93,000 active;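 active means primary inhibition of 50% or more at 10 µM, then 40% or more on retest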
Each line names hits and unclear results; the compound was inactive in the other large screens.

COc1ccc(NC(=O)CN(c2cccc(F)c2)S(C)(=O)=O)cc1OC	none
COC(=O)c1oc2ccc(Cl)cc2c1N	none
C#CCONC(=O)c1cc(OCC(F)(F)F)ccc1OCC(F)(F)F	CYP2C19 inh 61.0 (no result: CD11b adhes enh, Mac1 fbg inh)
CC(C)Cn1c(Cc2ccccc2)n[nH]c1=S	none (no result: CD11b adhes enh, Mac1 fbg inh)
COC(=O)N/N=C/c1cc([N+](=O)[O-])cc(Br)c1O	none (no result: CYP2C9 activ, CYP2C19 act, CYP2C9 inh, CYP2C19 inh)
COc1ccc(Br)cc1C(=O)O	none
Cc1nn(C)c(C)c1S(=O)(=O)N1CCCC(C(=O)N2CCN(c3ccccc3)CC2)C1 (stereo not drawn)	CYP2C19 inh 57.8
COc1cccc(OC)c1C(=O)Nc1cc(Cl)ccc1N1CCOCC1	CYP2C9 inh 62
Cc1cc(C)c(N2CCN(S(=O)(=O)N3CCCCCC3)CC2)c(C)c1	CYP2C9 inh 73.0, CYP2C19 inh 80.0
COc1ccccc1N1CCN(C/C(C)=C/c2ccccc2)CC1	none
CCSc1nnc(NC(=O)CSc2nc3c(cc2C#N)CCCC3)s1	CYP2C9 inh 51 (no result: CD11b adhes enh, Mac1 fbg inh)
CCC1(CC)C(=O)NC(=O)NC1=NCCc1ccc(O)cc1	none
CC(C)c1ccccc1OCCNS(C)(=O)=O	CYP2C19 inh 51
CC(NC(=O)NC1CCCCC1)C(c1cccs1)N1CCN(C)CC1 (stereo not drawn)	none
CC(=O)N1CCC(C(=O)c2ccc(Cl)cc2)CC1	none
C=COCCNC(=O)C1CC(=O)N(c2ccc(C)cc2)C1 (stereo not drawn)	none
N#Cc1c(N)nc2c3c(sc(=N)c2c1N)NC(=O)CC3c1c(F)cccc1Cl (stereo not drawn)	none
COc1ccccc1C(=O)OCc1c(F)cccc1Cl	CYP2C9 activ 3.4, CYP2C19 inh 72.7 (no result: CD11b adhes enh, Mac1 fbg inh)
CCCCn1nnnc1SCC(=O)Nc1cccc(C)n1	CYP2C19 inh 65
c1ccc2[nH]c(CSc3ncnc4c3oc3ccccc34)nc2c1	CYP2C9 inh 97, CYP2C19 inh 69 (no result: CD11b adhes enh, Mac1 fbg inh)
COc1ccc(N(C(=O)c2ccc(Br)o2)C2C=CS(=O)(=O)C2)cc1 (stereo not drawn)	none
O=C(Nc1ccc(F)cc1)N1CCN(C/C=C/c2ccccc2)CC1	CYP2C9 inh 51
O=C(CN(Cc1ccco1)C(=O)CNS(=O)(=O)c1ccc(F)cc1)NCCc1ccccc1	CYP2C9 inh 61, CYP2C19 inh 65
O=C(CCS(=O)(=O)c1ccc(Br)cc1)N1CCN(c2ccccc2Cl)CC1	CYP2C19 inh 71
CC(/C=N/n1c(-c2ccco2)n[nH]c1=S)=C\c1ccccc1	none (no result: CYP2C9 activ, CYP2C19 act, CYP2C9 inh, CYP2C19 inh)
CC1CCN(C(=O)CSc2nnc(CNC(=O)COc3ccc(Cl)cc3)o2)CC1	CYP2C9 inh 57.3, CYP2C19 inh 67.2
COc1cccc(C=Nc2ccccc2C(=O)Nc2nccs2)c1OC	none
Cc1cc(NCCCN)nc(-c2ccccc2O)n1	none
CCOc1ccc(N(CC(=O)NC(C)(C)C)S(=O)(=O)c2c(C)noc2C)cc1	CYP2C19 inh 50.4
CCOC(=O)C1CCN(C(=O)CSC2=NCCS2)CC1	CYP2C19 inh 59.4
CN(C)c1ccc(NC(=O)CN2CCN(CC(=O)Nc3ccc(F)cc3)CC2)cc1	none
COc1cc(C(C)=O)ccc1OCC(=O)c1cc(C)n(C2CC2)c1C	CYP2C19 inh 58
CCOC(=O)C1CCN(C(=O)CCc2c(C)nc3c(-c4ccc(F)cc4)c(C)nn3c2C)CC1	none
COc1ccc(C(C(=O)NC2CCCC2)N(Cc2ccccc2)C(=O)c2nsc(Cl)c2Cl)cc1 (stereo not drawn)	CYP2C9 inh 63.9, CYP2C19 inh 61.0
Cc1cccc2cc(C(c3nnnn3CC3CCCO3)N3CCCC4(CCCCC4)C3)c(=O)[nH]c12 (stereo not drawn)	none
CCn1c(C)cc(/C=C2\SC(=O)N(CC(=O)Nc3ccc(C)c(C)c3)C2=O)c1C	CYP2C19 inh 57.1 (no result: CD11b adhes enh, Mac1 fbg inh)
Nc1nonc1-c1nc2ccccc2n1CC(=O)N/N=C\c1ccc(-c2ccc(Cl)cc2)o1	none (no result: CD11b adhes enh, Mac1 fbg inh)
O=C1Nc2ccc(Br)cc2C1(O)Cc1ccncc1 (stereo not drawn)	CYP2C9 inh 83, CYP2C19 inh 56
COC(=O)c1ccccc1NC(=O)Nc1ccc2c(c1)OCO2	none
CCOC(=O)CCC(NC(=O)CCCC(=O)NC(CCC(=O)OCC)C(=O)OCC)C(=O)OCC (stereo not drawn)	none (no result: CYP2C9 activ, CYP2C19 act, CYP2C9 inh, CYP2C19 inh)
Cn1nc(-c2ccccc2)c(C(=O)Nc2ccc(C(F)(F)F)cc2)c1Cl	none
O=C(Nc1ccon1)c1cc2c(s1)CCCCCC2	CYP2C9 inh 68.9, CYP2C19 inh 54.7
CCOC(=O)c1sc(=S)n(-c2ccccc2)c1SC	CYP2C19 inh 58 (no result: CD11b adhes enh, Mac1 fbg inh)
